Experimental data as given in PubChem BioAssay.
Calls of active or inactive are those of the source.

What was measured:
[1] = optical density shifts of acrAB sulA E. coli – strain DRC41, OD650, 48 h, E. coli filamentation inducer project, primary screen (AID 1152); conditions: higher = more signal, called active from +8 up or from −8 down;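 note: E. coli MC1000 strain DRC41 lacking acrAB efflux pump and sulA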
[2] = probe aLefty1 binding on compound microarray – biochemical, small-molecule microarray, 635/667 nm fluorescence, primary screen (AID 1153); conditions: higher = more signal;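 note: score merges spot fluorescence with signal-to-noise ratio from the scanned slide images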
[3] = plasmodial surface anion channel blockers, osmotic lysis – cell-based, P. falciparum Indochina, OD700, 1 h, primary screen (AID 1154); conditions: P. falciparum Indochina infected RBC osmotic lysis, higher = more signal, called active from +8 up or from −8 down
[4] = plasmodial surface anion channel blockers, osmotic lysis – cell-based, P. falciparum Indochina, OD700, 2 h, primary screen (AID 1155);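 note: lysis reports solute entry through the parasite surface anion channel PSAC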; conditions: P. falciparum Indochina infected erythrocytes, higher = more signal, called active from +8 up or from −8 down
[5] = changes in parasitized red cell lysis, either direction – P. falciparum Indochina, OD700, 3 h, PSAC antagonist project, primary screen (AID 1156); conditions: P. falciparum-infected erythrocytes, osmotic lysis, higher = more signal, called active from +8 up or from −8 down
[6] = plasmodial surface anion channel blockers, osmotic lysis – cell-based, P. falciparum Indochina, OD700, 18 h, primary screen (AID 1157); conditions: P. falciparum Indochina infected erythrocytes, osmotic lysis OD700, 18 h; higher = more signal, called active from +8 up or from −8 down
[7] = S6 kinase pathway phospho-S6 level changes – cell-based, A549, cytoblot, luminescence, serum-stimulated, primary screen (AID 1158); conditions: 5 h, higher = more signal;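 note: serum-stimulated A549 lung adenocarcinoma cells; signal is phosphorylated S6 detected by cytoblot immunostaining with HRP secondary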
[8] = biological target: NADPH oxidase 2 (Homo sapiens) (UniProt P04839); test: compounds shifting NOX2 Amplex Red fluorescence – cell-based, HEK293-NOX2, PMA-stimulated, NOX inhibitor project, primary screen (AID 1159); conditions: 45 min, higher = more signal, called active from +8 up or from −8 down; note: test concentration not given here
[9] = biological target: NADPH oxidase 4 (Homo sapiens) (UniProt Q9NPH5); test: compounds shifting NOX4 Amplex Red fluorescence – cell-based, HEK293-NOX4, tetracycline-induced, NOX inhibitor project, primary screen (AID 1160); conditions: HEK293-NOX4, Amplex Red H2O2 fluorescence, 45 min; higher = more signal, called active from +8 up or from −8 down
[10] = biological target: NADPH oxidase 5 (Homo sapiens) (UniProt Q96PH1); test: compounds shifting NOX5 Amplex Red fluorescence – cell-based, HEK293-NOX5, NOX inhibitor project, primary screen (AID 1161); conditions: HEK293-NOX5, ionomycin, 45 min, higher = more signal
Chain of NADPH oxidase 5 (Homo sapiens) (Q96PH1 whole entry, looked up): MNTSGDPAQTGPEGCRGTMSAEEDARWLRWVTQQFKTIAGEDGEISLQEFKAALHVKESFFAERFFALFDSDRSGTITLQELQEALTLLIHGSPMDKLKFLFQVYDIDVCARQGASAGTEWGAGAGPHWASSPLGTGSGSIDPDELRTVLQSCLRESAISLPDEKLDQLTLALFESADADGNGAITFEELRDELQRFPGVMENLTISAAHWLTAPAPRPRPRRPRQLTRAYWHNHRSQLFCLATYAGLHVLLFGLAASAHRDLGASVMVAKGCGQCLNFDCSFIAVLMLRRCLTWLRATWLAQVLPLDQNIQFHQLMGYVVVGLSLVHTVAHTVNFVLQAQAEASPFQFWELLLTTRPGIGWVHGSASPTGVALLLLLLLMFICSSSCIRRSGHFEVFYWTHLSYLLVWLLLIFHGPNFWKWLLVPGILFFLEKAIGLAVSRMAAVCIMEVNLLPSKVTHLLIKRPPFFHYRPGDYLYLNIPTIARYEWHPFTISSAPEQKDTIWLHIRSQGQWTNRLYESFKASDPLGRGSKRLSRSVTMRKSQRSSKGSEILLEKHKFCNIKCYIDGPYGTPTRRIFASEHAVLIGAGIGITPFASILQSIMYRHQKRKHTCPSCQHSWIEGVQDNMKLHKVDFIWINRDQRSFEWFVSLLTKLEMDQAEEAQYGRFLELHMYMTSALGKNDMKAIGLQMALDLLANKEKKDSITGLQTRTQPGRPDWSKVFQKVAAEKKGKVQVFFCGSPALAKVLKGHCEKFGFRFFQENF

Chain of NADPH oxidase 2 (Homo sapiens) (P04839 whole entry, looked up): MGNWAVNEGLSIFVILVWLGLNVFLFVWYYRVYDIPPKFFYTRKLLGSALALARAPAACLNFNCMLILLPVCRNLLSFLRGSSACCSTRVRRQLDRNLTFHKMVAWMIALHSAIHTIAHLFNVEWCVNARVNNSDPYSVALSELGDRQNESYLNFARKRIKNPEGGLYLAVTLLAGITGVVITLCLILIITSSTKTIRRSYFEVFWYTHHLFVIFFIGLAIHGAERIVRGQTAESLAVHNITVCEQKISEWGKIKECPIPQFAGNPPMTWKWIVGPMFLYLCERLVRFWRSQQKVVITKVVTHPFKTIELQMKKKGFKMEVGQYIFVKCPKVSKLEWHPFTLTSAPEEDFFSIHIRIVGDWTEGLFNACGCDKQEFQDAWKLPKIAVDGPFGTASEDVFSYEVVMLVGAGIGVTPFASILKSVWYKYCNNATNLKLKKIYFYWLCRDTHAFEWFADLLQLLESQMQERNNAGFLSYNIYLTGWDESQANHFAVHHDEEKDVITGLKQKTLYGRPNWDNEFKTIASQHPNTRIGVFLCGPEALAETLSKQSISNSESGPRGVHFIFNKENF
Chain of NADPH oxidase 4 (Homo sapiens) (Q9NPH5 whole entry, looked up): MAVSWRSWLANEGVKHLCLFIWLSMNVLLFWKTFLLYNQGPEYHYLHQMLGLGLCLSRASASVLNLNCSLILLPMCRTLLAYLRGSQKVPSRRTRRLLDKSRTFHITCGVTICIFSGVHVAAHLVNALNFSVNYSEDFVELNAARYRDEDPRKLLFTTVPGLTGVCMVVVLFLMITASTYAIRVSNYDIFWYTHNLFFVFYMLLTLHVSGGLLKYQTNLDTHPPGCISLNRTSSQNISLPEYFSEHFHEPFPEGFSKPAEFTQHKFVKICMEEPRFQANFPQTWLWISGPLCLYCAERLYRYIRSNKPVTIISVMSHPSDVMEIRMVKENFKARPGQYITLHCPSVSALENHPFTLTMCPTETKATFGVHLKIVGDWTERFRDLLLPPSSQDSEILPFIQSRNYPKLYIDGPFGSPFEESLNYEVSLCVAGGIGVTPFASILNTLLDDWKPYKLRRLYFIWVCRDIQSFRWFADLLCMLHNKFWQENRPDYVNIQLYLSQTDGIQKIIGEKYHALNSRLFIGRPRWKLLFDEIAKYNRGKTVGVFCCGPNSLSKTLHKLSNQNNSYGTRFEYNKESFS

SMILES | z-score [1] | composite z-score [2] | z-score [3] | z-score [4] | z-score [5] | z-score [6] | z-score [7] | z-score [8] | z-score [9] | z-score [10]
C=C(COC)C(=O)CC[C@H](OC(=O)c1ccccc1-c1ccccc1C(=O)O)c1ccc(OCCO)cc1 | 0.146 (inactive) | 0.134 | 10.5 (active) | 1.72 (inactive) | 2 (inactive) | 0.626 (inactive) | -0.0494 | 0.00741 (inactive) | -0.221 (inactive) | -1.8
O=C1CSC(c2cccc([N+](=O)[O-])c2)N1c1ccccc1 (stereo not given) | 0.0188 (inactive) | 0.0163 | 0.0361 (inactive) | 0.111 (inactive) | 0.708 (inactive) | -0.139 (inactive) | -0.0619 | -0.276 (inactive) | -0.0621 (inactive) | 0.509
CC(C)CCC[C@@H](C)[C@H]1CC[C@@]2(C)C3=C(CC[C@]12C)[C@@]1(C)CC[C@H](OC(=O)c2ccc(N)cc2)C(C)(C)C1CC3 (stereo not given in full) | 3.27 (inactive) | -0.278 | -1.05 (inactive) | -1.26 (inactive) | -0.492 (inactive) | -2.86 (inactive) | 1.93 | -0.759 (inactive) | 0.253 (inactive) | 0.807
NC(=O)[C@@H]1[C@H]2C(=O)O[C@H](c3ccccc3)[C@H](c3ccccc3)N2[C@H](c2ccccc2OCCO)[C@@]12C(=O)Nc1ccc(C#CCCO)cc12 | 1.41 (inactive) | -0.0464 | 14.3 (active) | 0.966 (inactive) | -2.23 (inactive) | -1.18 (inactive) | 1.02 | 2.03 (inactive) | 1.18 (inactive) | 1.02
O=C1O[C@H](c2ccccc2)[C@H](c2ccccc2)N2[C@H]1[C@@H](C(=O)N1CCCCCCC1)[C@]1(C(=O)Nc3ccccc31)[C@H]2c1ccc(O)cc1 | -0.0491 (inactive) | 2.97 | 0.517 (inactive) | 0.435 (inactive) | -0.882 (inactive) | 0.19 (inactive) | -0.541 | -4.42 (inactive) | -1.03 (inactive) | -3.4
O=C1NC(=O)C2C1C=CC(C(O)CCc1ccccc1)N2Nc1ccccn1 (stereo not given) | 0.0468 (inactive) | 0.0844 | -0.247 (inactive) | -0.752 (inactive) | -0.548 (inactive) | -1.97 (inactive) | 1 | -1.43 (inactive) | -3.34 (inactive) | -1.52
C=CCC(OC(C)=O)[C@@H]1[C@@H](N(Cc2ccc(-c3cccc(C(F)(F)F)c3)o2)C(=O)c2cccc3ccccc23)c2cc(OCCCO)ccc2N1C(=O)c1ccc(-c2ccccc2)cc1 (stereo not given in full) | -0.985 (inactive) | -0.012 | 0.531 (inactive) | 0.431 (inactive) | 2.33 (inactive) | 0.485 (inactive) | -0.326 | -0.959 (inactive) | -1.45 (inactive) | -1.08
O=C(C=C(CC(O)c1cccc(Cl)c1)OCCF)OCCF (stereo not given) | 0.597 (inactive) | -0.0694 | 1.35 (inactive) | -0.385 (inactive) | -0.0116 (inactive) | -1.67 (inactive) | 0.785 | 0.176 (inactive) | -0.15 (inactive) | 0.305
[N-]=[N+]=NCc1ccccc1[C@H]1OC(c2ccc(OCCCO)cc2)=N[C@@]1(Cc1ccccc1N=[N+]=[N-])C(=O)NCCN1CCOCC1 | 0.0417 (inactive) | 0.194 | 24.7 (active) | 16.2 (active) | 1.7 (inactive) | 1.85 (inactive) | -0.0338 | -0.753 (inactive) | -0.358 (inactive) | 1.41
COCCCNC(=O)[C@@]1(C)c2ccccc2C(=O)N(c2ccc(C)cn2)[C@H]1c1ccc(CO)cc1 | -0.0018 (inactive) | -0.341 | 0.833 (inactive) | -0.186 (inactive) | 0.0037 (inactive) | -0.211 (inactive) | -0.161 | -1.02 (inactive) | -0.261 (inactive) | -1.7
O=C1NC(=O)C2C1C=CC(C(O)c1ccc3c(c1)OCO3)N2Nc1ccc(Cl)cc1Cl (stereo not given) | -3.85 (inactive) | 0.0861 | 7.58 (inactive) | 1.84 (inactive) | -0.254 (inactive) | 1.56 (inactive) | -0.593 | -0.0436 (inactive) | -5.24 (inactive) | -3.26
C=CCC(OC(C)=O)[C@@H]1[C@@H](N(Cc2ccc(-c3ccccc3)cc2)C(=O)Cc2ccc(OC)cc2)c2cc(OCCCO)ccc2N1C(=O)c1ccc(-c2ccccc2)cc1 (stereo not given in full) | 0.769 (inactive) | 0.587 | 1.09 (inactive) | 0.969 (inactive) | 0.0304 (inactive) | 0.406 (inactive) | 1 | 0.713 (inactive) | 0.878 (inactive) | 2.49
C=CCOc1ccc([C@@H]2CC=C(C(=O)OCC)[C@H](c3cccc(Br)c3)N2S(=O)(=O)c2ccc(C)cc2)cc1 | 0.251 (inactive) | -0.012 | 0.652 (inactive) | -0.384 (inactive) | -0.864 (inactive) | -2.24 (inactive) | 1.11 | 0.629 (inactive) | 0.399 (inactive) | -0.0171
